Screening results: PubChem BioAssay, National Center for Advancing Translational Sciences (NCATS)
The list is not random: actives were taken first. Their share in the collection is about 0.85%.
Six1-Eya2 blk: inhibitors of human Six1/Eya2 interaction. AlphaScreen GST-Six1/His-Eya2 binding, biochemical; active compounds read low. 360,000 tested, 0.56% active. AID 651725. activity change, % (concentration not given with the values); also: % is scaled to controls: 0 for no effect and ±100 for the full control effect
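GST-Six1 + His-Eya2 (5X stock: 250/500 nM); Tris pH 8.0, 300 mM NaCl, 0.05% BSA, 0.02% Tween 20; GSH donor/Ni acceptor beads; 1 h 37 °C dark; AlphaScreen readout.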
TSHR antag: blocks TSH signaling through the human TSH receptor. P16473. TSHR-expressing cells, TSH-stimulated cAMP HTRF, 2 h; active compounds read low. activity change, negative = inhibition, % at 11.5 µM. 330,000 tested, 0.2% active. AID 504810;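 active = activity change below a set negative limit, meaning inhibition stronger than a set level, cut at about -70% in these data; inconclusive = activity change between two set negative limits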; also: % is scaled to controls: 0 for no effect and ±100 for the full control effect
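Freshly harvested TSHR cells receive pin-tooled compound, then EC80 TSH at 4nM final. After 2 hours at 37 deg C, antibody in lysis buffer and cAMP-d2 are added; 30 minutes at ambient temperature precede the HTRF read.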
CtBP-E1A inh: blocks the CtBP interaction with E1A. AlphaScreen GST-E1A/His-CtBP binding, 1536-well; active compounds read low. activity change, % (no concentration beside the values). 340,000 tested, 0.49% active; also: % is scaled to controls: 0 for no effect and ±100 for the full control effect
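In 5 uL wells, 23 nL compound meets equimolar GST-E1A and His-CtBP (5X stock 125 nM each) for 2 h, 37 °C. Beads (5X, 50 ug/mL) then 1 h, 37 °C, dark.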
Chronic BCR inh: blocks chronic active B-cell receptor signaling. Potency, µM (doses to about 46.1 µM), for the others: at the top dose activity change, negative = inhibition, actives largely listed as inhibitors. AID 493014. 340,000 tested, 0.05% active. ABC-DLBCL IkBa-CBG/CBR reporter, luminescence ratio, 4 h; active = well fitted inhibition curve with a large enough effect in the signal ratio, with a control signal flat, not every such curve was filed as active; inconclusive = small, poorly fitted or top-dose-only effect, or effect the other way, or a change in a side signal; the % refers to the signal ratio;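 also: potency is read from the fitted curve at half-maximal effect; plate controls were basal doxycycline-induced cells for no effect and cells given 10 µM MG132 for full effect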
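TMD8 ABC-DLBCL cells carrying doxycycline-inducible green luciferase fused to IkappaBalpha plus unfused red luciferase were exposed to compounds (up to 46 uM) for 4 hrs at 37C. Activity came from the overlap-corrected green/red luminescence ratio.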
S-ASM inh: human S-ASM enzyme inhibition | P17405 | AID 504937 | 340,000 tested, 0.006% active | Potency, µM (highest dose often 57.5 µM), inactives show at the highest dose activity change, negative = inhibition, usual class: inhibitors | placental ASM, HMU-PC fluorogenic substrate, 60 min; active = well fitted inhibition curve with a large enough effect; inconclusive = small, poorly fitted or top-dose-only effect; inactive = no such curve, though single readings can be large or run the other way; also: potency is read from the fitted curve at half-maximal effect
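Human placenta-derived ASM preincubated with compound 10 min at room temperature, then reacted with 9 uM (final) fluorogenic HMU-PC substrate for 60 min at 37 C. Stop solution raises pH to 10; fluorescence read at Ex 386/Em 447 nm.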
* marks the source's active call; other numbers are inactive results; ? = inconclusive; nt = no result given. Rule as the data show it, unless noted: active = activity change below about -65%; inconclusive = mostly about -30% to -63%; inactive = weaker than that.

SMILES	Six1-Eya2 blk	TSHR antag	CtBP-E1A inh	Chronic BCR inh	S-ASM inh
O=C(N/N=C/c1c(O)n(Cc2ccccc2)c(=O)[nH]c1=O)c1ccncc1	-72*	4	?	-1%	50%
Cc1ccc(-n2c(O)c(/C=N/Nc3ccccc3)c(=O)[nH]c2=O)cc1C	-11	5	0	14%	8%
COc1ccc(N2C(=O)/C(=C/c3ccc(C)o3)C(=O)NC2=S)cc1	-20	1	-13	-1%	-20%
CCOP(=O)(OCC)c1ccc2c(c1)C(=O)c1ccccc1CC2	nt	13	nt	?	-8%
CN1CCN(c2ccc([N+](=O)[O-])c3no[n+]([O-])c23)CC1	3	-97*	-1	?	-1%
CCCc1cc(=O)oc2c3c(cc(OCC(=O)N4CCC[C@H]4C(=O)O)c12)OC(C)(C)CC3	-2	2	2	0%	98%
CCOC(=O)Cn1c(=O)oc2cc(S(=O)(=O)N3CCN(C(=O)c4ccco4)CC3)ccc21	10	-1	3	?	2%
Cc1cccc(-n2c(O)c(/C=N/Nc3nc4c(c(=O)n(C)c(=O)n4C)n3C)c(=O)[nH]c2=S)c1	-90*	2	-73*	?	-2%
CN(C)C1C(=O)C(C(N)=O)=C(O)C2(O)C(=O)C3=C(O)c4c(O)cccc4C(C)(O)C3C(O)C12 (configuration not stated)	?	-13	-68*	?	0%
COc1cc([N+](=O)[O-])c2ncccc2c1[N+](=O)[O-]	-83*	nt	?	nt	nt
O=C(Cc1ccccc1)N1CCN(Cc2ccccc2Cl)CC1	1	5	nt	1%	-5%
CC(=O)O[C@H]1[C@H]2O[C@]23[C@@H]2CC[C@]4(O)C[C@@H](O)CC[C@]4(C)C2CC[C@]3(C)[C@H]1c1ccc(=O)oc1 (some centres not stated)	9	-79*	nt	?	0%
O=C(Nc1ccccc1Cl)Oc1ccc(-c2ccccc2)cc1	0	4	nt	?	0%
NC(Cc1ccc(F)cc1)c1csc(Nc2ncccn2)n1 (configuration not stated)	?	nt	-68*	nt	nt
CCCCC(=O)N/N=C/c1c(O)n(Cc2ccc(F)cc2)c(=O)[nH]c1=O	-68*	-10	?	?	2%
O=C(CCN1CCOCC1)Nc1ccc(Br)cc1C(=O)c1ccccc1	-74*	56	-85*	?	-3%
COc1ccc(C(=O)NC(=S)NNC(=O)c2ccccc2O)cc1	-92*	-5	-12	?	-1%
COc1ccc2[nH]c3c(c2c1)CCN=C3C	-70*	-10	?	?	-6%
COc1cc(OC)c(OC)cc1CCC(C)NCCC(c1ccccc1)c1ccccc1 (configuration not stated)	?	4	nt	?	1%
O=C(O)c1ccc(N=Cc2c(O)n(Cc3ccc(F)cc3)c(=O)[nH]c2=O)cc1	10	10	7	8%	9%
C=CCn1c(O)c(/C=N/NC(=O)c2ccncc2)c(=O)[nH]c1=O	?	1	-20	?	37%
O=c1oc2cc(Br)ccc2n1Cc1ccccc1	19	-11	14	?	3%
O=C(N/N=C/c1c(O)n(Cc2ccc(F)cc2)c(=O)[nH]c1=O)c1ccccc1	-74*	-6	-81*	?	16%
CCCCC(=O)N/N=C/c1c(O)n(CCc2ccccc2)c(=O)[nH]c1=O	?	1	?	-2%	-2%
Cc1ccccc1-[n+]1c(-c2ccccc2)cc(-c2ccccc2)cc1-c1ccccc1	-4	-75*	4	?	-4%
O=c1[nH]c(O)c(N=Nc2cc([N+](=O)[O-])ccc2O)c(=O)[nH]1	-78*	-12	?	8%	-11%
COCC(=O)O[C@]1(CCN(C)CCCc2nc3ccccc3[nH]2)CCc2cc(F)ccc2[C@@H]1C(C)C	-8	-13	-7	?	-4%
Cc1cc([N+](=O)[O-])c(Cl)cc1NC(=O)C(C)C	-5	-3	0	-2%	2%
CN1CC[C@@]2(C)c3cc(OC(=O)Nc4ccccc4)ccc3N(C)[C@@H]12	nt	-4	nt	nt	nt
